# System: VDR:RXRa (NR concentration 270 nM, RXRa partner concentration 90 nM)
# Test: PBM binding z-score (relative to random genomic background probes); higher = stronger binding; sequences stand for … in GC…GCGATTGACAGCGTAGAATGAAGG
# Protocol: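 Protein-binding microarray (Agilent 4x180K custom design, double-stranded 60-nt probes: 5' GC cap, 34-nt variable region, 24-nt constant primer region; full probe sequence given). Purified or IVT nuclear receptor:RXRα heterodimers (3:1 NR:RXRα, mostly 270:90 nM) or homodimers were incubated for 1 h in PBS with 2% milk and no ligand, then detected with Alexa488 antibodies. Fluorescence from o1-orientation probes (~5 replicates averaged) was converted to z-scores against 500 random hg19 background probes. Variable regions are seed direct-repeat (DR0–DR5) sites, all their single-nucleotide variants and half-site ablations.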
row,Sequence,PBM binding z-score
1,ATCGAAAGGTCGAGGTGTGTATAGAGAAAGGGAA,2.32
2,CCTATTAGTTGACCATAAGGGCACCCGAAGCTCG,1.09
3,CCTCGGAGGCCAGAAGGTCAGAGCTGTCCGCTTT,0.72
4,AGAATGAGGTTACGATCAGGGAAACAGAATACAT,1.43
5,CCGACTGGGGCATAAGTTTACCATAAGCCAGCCC,-0.462
6,GGAACGAGGGCAAAGTTGTTAGCATCTGTCGACG,1.09
7,CGTCCAAGATCAGCAGGTCAGTGAAAGCGACGTG,0.173
8,TCGAGCAGGTTACCAATGGGGCATTCAGCTTTCT,0.08
9,AGAGACAGGTGAGTGAAGGTAACTCAGCTGGACG,-0.141
10,GATACAGGGTCAAGGCCAGAGTTCGCGTATTGAT,5.31
11,CGTCCAAGGTCAAAGATCAGTGAAGAGATGACGG,4.44
12,CCTGCTAGGTCAATGGTCAGATAAAGCAGCTCGC,0.927
13,ACTATTAGTTGAGACTAGGGCAACCGATAGGTTG,-0.386
14,TCATATAGGTCAATGCTAGGTGAAAGTCCGATCT,2.9
15,CCTAGCAGGCCAATCTGGGTCACTCTAGGCTTGA,0.251
16,CATACAGGGTCAGCTAGGCCAGTGTAGGGACGGC,3.86
17,TCTCGGAGGACACTAAGGTCAGAGCTTTCCAGAG,3.31
18,CTTCGGAGGACAGAAGGTCAGAGCTGTCCGCTTT,0.953
19,TCGTGTAGATCAAAGGTTAAGAAAGCCGAAGCCT,1.45
20,CATACAGCGTCAGCTAGGCCAGAGTAGGGACGGC,-0.851

row,Sequence,PBM binding z-score
1,TCGAGTAGGTTAATCGGGGCATTCAGCCAACATA,3.59
2,CCGACTGTGGCATAAGGTTACCATAAGCCAGCCC,0.153
3,TGAATGAGGTTATAAGATCACGGAACGTTGCAAA,1.53
4,CGTCCAAGTTCAAGGTCAGTGAAAGAGACTCGAA,3.88
5,TAGCCTAGGTCATTGGGCCAGTATTGTACGCATC,2.26
6,GTACCAAGGTGAAGAGGTCGTTGATGAGTAGGCG,2.71
7,CGTCAAAGTTCAAGGTAACGTCACAGAAAGCAGC,3.96
8,TGAATGAGGTTATAAGATGAGGGAACGTTGCAAA,0.832
9,ACTTATGGGTCAACGAGGTTATAGCACGCGTATA,7.43
10,GCTGACAGGTGAAACGCAGGTAACTCAGGGTGGC,-0.355
11,CTCGAAAGATCGGTTGAGGTGAGTATACGGATAA,-0.152
12,GGAACGAGGGCATTCGAGTTGATGGCATGGCGAT,3.36
13,ATATGCAGGTTAAGGGTCATTCAGGTTGGTTCGC,5.68
14,ATACGAAGGTGATCGTGAGGTCGTTGATACTAAC,3.09
15,CGTCCAAGGTTAGCAGGTCAGTGAAAGCGACGTG,1
16,TCTTGTAGATGAGCAGGTTAAGAAAGCTGGCCAA,-0.0672
17,TAGCCTAGGTAATTCAGGGGCCAGTATAGAAAGC,-0.417
18,ATATGTAGGTTACATCTGGGTCATTCAGGCTATG,3.04
19,GCTCGGAGGACAAGGCCAGAGCTTTGTCCGTAGA,-1.03
20,CCTAGTTGTTCAAGGTCACACACGCTATAGGTAC,4.49
